Screens deposited in PubChem by National Center for Advancing Translational Sciences (NCATS).
NPR1 antag = Natriuretic polypeptide receptor (hNpr1) antagonism - Primary qHTS. Atrial natriuretic peptide receptor 1 (Homo sapiens), P16066. HEK293 hNpr1 GloSensor cGMP, ANP-stimulated luminescence. Potency, µM (titrated, usually from 46.3 µM), for the others: top-dose activity change, negative = inhibition, most hits filed as inhibitors. 76,000 compounds, 1.6% hits. AID 1347048, 2019; calls by dose curve; further: nearly all actives have a fitted effect of over 60% in size
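HEK293 cells stably expressing human Npr1 and cGMP GloSensor pGS-40F, loaded 2 h with 2% GloSensor reagent, given compound 30 min at room temperature. Luminescence read before and 20 min after 0.1 nM hNppA.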
HEK293 tox = Cytotoxic Profiling in HEK 293 Cell Line of Diverse Libraries Using Quantitative High-Throughput Screening | HEK 293 viability, ATP luminescence (CellTiter-Glo), 48-72 h | Potency, µM (top dose mostly 115 µM), without a hit: at the top dose activity change, negative = cytotoxicity, most hits filed as inhibitors | 94,000 compounds, 6.6% hits | AID 1345083, 2018; further: nearly all actives have a fitted effect of over 60% in size
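Read-out: CellTiter-Glo ATP luminescence. Cells: HEK 293, 250 cells/well. Exposure: 48 or 72 hr, 37 degree Celsius.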
NIH3T3 tox = Cytotoxic Profiling in NIH 3T3 Cell Line of Diverse Libraries Using Quantitative High-Throughput Screening | NIH 3T3 viability, CellTiter-Glo ATP luminescence, 48-72 h | Potency, µM (series often up to 96.7 µM), for the others: at the top dose activity change, negative = cytotoxicity, hits mostly inhibitors | 94,000 compounds, 4.3% hits | AID 1345082, 2018; further: nearly all actives have a fitted effect of over 55% in size
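Cells were seeded at 400 per well, treated with pin-transferred compound, and kept 48 or 72 hr at 37 °C before CellTiter-Glo addition and luminescence imaging of cellular ATP.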
FLuc inh = Firefly luciferase inhibition profiling of diverse chemical library using quantitative high-throughput screening; Luciferin 4-monooxygenase (Photinus pyralis), P08659; purified P. pyralis luciferase, luminescence, biochemical; Potency, µM (doses to about 115 µM), most hits filed as inhibitors; 76,000 compounds, 2.5% hits; AID 1347043, 2019; further: nearly all actives have a fitted effect of over 65% in size
Target sequence (P08659 whole entry, looked up): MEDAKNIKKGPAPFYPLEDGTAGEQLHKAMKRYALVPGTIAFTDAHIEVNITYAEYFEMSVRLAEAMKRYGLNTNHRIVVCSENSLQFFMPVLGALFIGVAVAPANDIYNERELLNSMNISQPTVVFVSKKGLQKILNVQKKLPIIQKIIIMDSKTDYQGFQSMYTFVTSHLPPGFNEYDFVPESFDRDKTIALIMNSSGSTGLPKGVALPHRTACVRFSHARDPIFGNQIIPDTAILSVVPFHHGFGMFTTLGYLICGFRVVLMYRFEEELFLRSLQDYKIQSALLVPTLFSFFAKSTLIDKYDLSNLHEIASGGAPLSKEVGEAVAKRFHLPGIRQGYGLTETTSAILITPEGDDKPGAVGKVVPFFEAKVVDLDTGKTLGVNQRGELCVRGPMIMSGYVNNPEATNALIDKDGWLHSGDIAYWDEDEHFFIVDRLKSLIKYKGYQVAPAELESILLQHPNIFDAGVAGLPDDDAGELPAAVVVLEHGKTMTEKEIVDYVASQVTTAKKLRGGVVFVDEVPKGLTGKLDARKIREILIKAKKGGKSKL
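FLuc 10nM, D-luciferin 10uM, ATP 10uM, Mg acetate 10mM, Tris acetate pH 7.5, Tween/BSA; cpd qHTS; enzyme added last; CCD luminescence.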
The depositor's hits bear a star; [ ] = dose if it differs, or a comment. A selection: hits, their analogues and other compounds. The true share with any hit is near 11%. Unless noted, the call rests on the fitted dose curve; in most records, active means well fitted curve in the direction sought with a large enough effect; inconclusive means small, poorly fitted or top-dose-only effect, or another doubt; inactive means no such curve, though single readings can be large; an effect the other way counts as inactive or inconclusive. On the % scale 0 is the no-effect control and ±100 the full control effect; potency means the concentration at half of the fitted maximal effect.

Results for CN(C)c1ccc2ncc(Nc3ccccc3-c3ccccc3)n2n1 ?
NPR1 antag: -6%[70.6 µM]; HEK293 tox: 63µM*; NIH3T3 tox: 28µM*; FLuc inh: inconclusive

What do the screens show for `Cc1ccc(CCN2CCCCC23Cc2ccccc2CN([S+](C)(=O)[O-])C3)cc1` (stereo not drawn)?
HEK293 tox: 79µM*; NIH3T3 tox: inconclusive

How did O=C(COc1ccc(Cl)cc1)N1CCC[C@H]1c1nc(-c2ccc(F)cc2)no1 do in these assays?
NPR1 antag: -19%; HEK293 tox: inconclusive; NIH3T3 tox: inconclusive; FLuc inh: inactive

Results for NC(=O)COc1ccc(C(=O)N[C@@H]2CN(Cc3ccccn3)CCC[C@H]2O)cc1 ?
NPR1 antag: 4%[70.6 µM]; HEK293 tox: inconclusive; NIH3T3 tox: inconclusive; FLuc inh: inactive

How did COc1ccc2[nH]c3c(c2c1)CCNC31CCN(C(=O)c2cc(C)nn2C)CC1 do in these assays?
NPR1 antag: -8%; HEK293 tox: inconclusive; NIH3T3 tox: -21%; FLuc inh: inactive

What do the screens show for `Cc1cc(C(=O)N2CCC(Cc3ccc(C(N)=O)cc3)CC2)n(C)n1`?
NPR1 antag: 1%; HEK293 tox: inconclusive; NIH3T3 tox: -22%; FLuc inh: inactive

What do the screens show for `CN(Cc1ccc(F)cc1)C(=O)Nc1ccc(Cl)cc1`?
NPR1 antag: -28%[70.6 µM]; HEK293 tox: 89µM*; NIH3T3 tox: inconclusive; FLuc inh: inconclusive

How did CC(C)N(Cc1cn(Cc2ccccc2)nc1-c1cc2ccccc2o1)CC1CCC(=O)N1 (stereo not drawn) do in these assays?
NPR1 antag: 0%; HEK293 tox: 2%; NIH3T3 tox: -6%; FLuc inh: inactive

Results for COCCN1CCC2(CCC1=O)CCN(C(=O)Nc1cc(OC)ccc1OC)CC2 ?
HEK293 tox: inactive; NIH3T3 tox: -11%

What do the screens show for `Cc1nn(-c2ccccc2)c2c1C(C(C)C)N(C1CCCN(C(=O)C(C)(C)C)C1)C2=O` (stereo not drawn)?
HEK293 tox: inconclusive; NIH3T3 tox: -5%

How did Cc1nn(-c2ccccc2)c2c1C(C)N(C1CCN(C(=O)c3cccc(C(F)(F)F)c3)CC1)C2=O (stereo not drawn) do in these assays?
HEK293 tox: 45µM*; NIH3T3 tox: inconclusive

Results for COc1cc(F)ccc1-c1cn(C)c(=O)n2cc(CN3CCOCC3)nc12 ?
NPR1 antag: 3%[70.6 µM]; HEK293 tox: -8%[172 µM]; NIH3T3 tox: 112µM*; FLuc inh: inactive

Results for COc1ccc(CCN2Cc3cc(NC(=O)c4ccc(OC)cc4)ccc3OC(C)C2=O)cc1 (stereo not drawn) ?
NPR1 antag: 1%; HEK293 tox: 89µM*; NIH3T3 tox: -28%; FLuc inh: inactive

How did Cc1ccccc1C(=O)N1CCN(c2cc(-c3ccc(F)cc3)[nH]n2)CC1 do in these assays?
NPR1 antag: -21%; HEK293 tox: inconclusive; NIH3T3 tox: inconclusive; FLuc inh: inactive

What do the screens show for `COCCn1ccc2c(C3=CCOCC3)nc(-c3cccc(CO)c3)cc21`?
NPR1 antag: 3%[70.6 µM]; HEK293 tox: inconclusive; NIH3T3 tox: 13µM*; FLuc inh: inactive

What do the screens show for `Cn1ccc(NC(=O)c2ccc3c(c2)C2(CCN(CC4CC4)C2)CN3Cc2ccccc2)n1` (stereo not drawn)?
NPR1 antag: -9%; HEK293 tox: 32µM*; NIH3T3 tox: inconclusive; FLuc inh: inactive

How did O=C(c1ccc(C(F)(F)F)cc1)N1CCC2(CC1)CCN(CCc1ccccc1)c1ccccc1O2 do in these assays?
NPR1 antag: -6%; HEK293 tox: inconclusive; NIH3T3 tox: inconclusive; FLuc inh: inactive

Results for Cc1cccc(CC(=O)N2CCC3(CC2)CC(O)CCO3)c1 (stereo not drawn) ?
NPR1 antag: 5%; HEK293 tox: -22%; NIH3T3 tox: -4%; FLuc inh: inactive

What do the screens show for `N#Cc1cc(CN2CCCC(C(=O)Nc3cccc(-c4ccc(F)cc4)c3)C2)c[nH]1` (stereo not drawn)?
NPR1 antag: -25%; HEK293 tox: 25µM*; NIH3T3 tox: 18µM*; FLuc inh: inactive

Results for COc1ccc(S(=O)(=O)N2CCC(c3noc(-c4cccnc4)n3)C2)cc1 (stereo not drawn) ?
NPR1 antag: -7%; HEK293 tox: -8%; NIH3T3 tox: -26%; FLuc inh: inactive

How did O=C(Nc1ccc2c(c1)OCO2)C1CCCN(c2cn[nH]c(=O)c2)C1 (stereo not drawn) do in these assays?
NPR1 antag: 1%; HEK293 tox: -11%; NIH3T3 tox: -9%; FLuc inh: inconclusive

Results for Cc1ccc(-c2nnc(CN3CCC4(CC3)CC(=O)N(CC(C)C)C4)o2)n1C ?
NPR1 antag: 3%; HEK293 tox: -18%; NIH3T3 tox: inconclusive; FLuc inh: inactive

How did COc1ccc(CN2CC3(CCN(C(=O)c4cc(-c5ccc(F)cc5)n[nH]4)CC3)C2=O)cc1 do in these assays?
NPR1 antag: -15%; HEK293 tox: 89µM*; NIH3T3 tox: inconclusive; FLuc inh: inactive

How did COc1ccccc1-c1ccc(C(=O)N2CCC(C(=O)NCCc3ccc(Cl)cc3)CC2)cc1 do in these assays?
HEK293 tox: inconclusive; NIH3T3 tox: 32µM*

What do the screens show for `FC(F)(F)c1cccc(C2=NOC3(CCN(Cc4ccccc4)C3)C2)c1` (stereo not drawn)?
HEK293 tox: 45µM*; NIH3T3 tox: inconclusive

Results for Cc1ccc2nc([C@H]3CCN(C(=O)c4ccccc4)C3)[nH]c2c1 ?
NPR1 antag: -1%[70.6 µM]; HEK293 tox: inconclusive; NIH3T3 tox: -2%[174 µM]; FLuc inh: inactive

How did O=C(c1ccccc1)N1CCC(C(=O)N2CCC(N3CCCC3=O)CC2)CC1 do in these assays?
HEK293 tox: 5%; NIH3T3 tox: -2%

What do the screens show for `c1ccc(CCN2CCNc3cc(N4CCN(c5ccccn5)CC4)ncc3C2)cc1`?
NPR1 antag: -4%[70.6 µM]; HEK293 tox: 50µM*; NIH3T3 tox: 28µM*; FLuc inh: inactive

What do the screens show for `Cc1ccc(NC(=O)N2Cc3[nH]cnc3C[C@H]2c2nc(-c3ccc(C)cc3)no2)cc1`?
NPR1 antag: -23%[70.6 µM]; HEK293 tox: inconclusive; NIH3T3 tox: 100µM*; FLuc inh: 32µM*

Results for Cc1ccc(-c2noc([C@@H]3CCCN3C(=O)c3ccc(C(C)C)cc3)n2)cc1 ?
NPR1 antag: 4%; HEK293 tox: inconclusive; NIH3T3 tox: inconclusive; FLuc inh: inconclusive

What do the screens show for `Cc1noc(-c2cn(C3CCCN(C(=O)c4cccc5[nH]ccc45)C3)nn2)n1` (stereo not drawn)?
NPR1 antag: -15%; HEK293 tox: inconclusive; NIH3T3 tox: -32%; FLuc inh: inconclusive

How did CN(Cc1cccc(N2CCN(S(=O)(=O)c3ccccc3C(F)(F)F)CC2)c1F)S(C)(=O)=O do in these assays?
HEK293 tox: 35µM*; NIH3T3 tox: inconclusive

How did O=C1OCC2(CCN(Cc3c[nH]c4ccccc34)C2)N1Cc1ccccc1 (stereo not drawn) do in these assays?
NPR1 antag: -22%[70.6 µM]; HEK293 tox: inconclusive; NIH3T3 tox: 89µM*; FLuc inh: inactive

What do the screens show for `COCCn1c(=O)c(C(=O)NC(C)c2ccc(F)cc2)nc2cccnc21` (stereo not drawn)?
HEK293 tox: 2%; NIH3T3 tox: -16%
